Inconclusive results are not listed. Entries that show only a call come without a potency. Calls of active or inactive are those of the source. The call rests on the fitted dose curve; in most records, active means well fitted inhibition curve with a large enough effect; inconclusive means small, poorly fitted or top-dose-only effect; inactive means flat fitted curve, though single readings scatter.
Potency means the concentration at half of the fitted maximal effect.

The test can be described thus: CHOP2 Reporter Counterscreen Assay for Inhibitors of Ubiquitin-specific Protease USP2a.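 Further: activated enterokinase alone at 50 pM in a cell-free format rather than USP2a or CHOP2; nearly all actives have a fitted effect of over 55% in size.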 Particulars: purified enterokinase, fluorogenic substrate, 485/531 nm; series mostly up to 38.3 µM. A digest of the protocol:
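Cell-free counterscreen with pre-activated enterokinase alone (50 pM final) in 20mM Tris-HCl pH 8.0, 2mM CaCl2, 2mM beta-mercaptoethanol, 0.05% CHAPS; compound preincubation 30 min RT, reporter substrate 25nM final, fluorescence read after 10 min (Ex 485/Em 531).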
On the technique in general: The purpose of a counterscreen is to sort out artefacts and off-target activity.
As to `Cc1ccc2c(c1)c1c3n2CCN(C(=O)Cn2c(-c4ccccc4)noc2=O)C3CCC1` (stereo not given), the Potency entry is “inactive”.
Regarding `Cc1cccc(N2CCN(C(=O)CCc3nc4ccccc4[nH]3)CC2C)c1` (stereo not given), the Potency result is “inactive”.
Consider `Cc1cc(C)n(C(=O)c2cccc(S(=O)(=O)N3CCCC3)c2)n1`, for which the Potency result was “inactive”.
In the case of `O=C(/C=N/O)NCc1cccnc1`, the Potency result was “inactive”.
As to `C(=N\N(c1ccccc1)c1ccccc1)/c1ccccn1`, the Potency entry was “inactive”.
Under `CC(=O)N1c2c(cc(Br)cc2S(=O)(=O)NCc2cccnc2)CC1C` (stereo not given) stands “inactive”.
Under `O=C(CCS(=O)(=O)c1ccc(Br)s1)NC1CCCC1` stands “inactive”; under `CC1=NN(C(=O)c2csc(C)c2C)C(O)(C(F)(F)F)C1` (stereo not given), “inactive”.
On to `CC(C)(C)NC(=O)C(c1ccco1)N(C(=O)c1ccc(CN2CCOCC2)o1)c1ccccc1` (stereo not given), for which the Potency result is “inactive”.
Turning to `O=C(CSc1ncccc1-c1nc2ccccc2[nH]1)Nc1ccc2c(c1)OCCO2`, the Potency result was “inactive”.
Under `N#Cc1c(SCC(=O)Nc2nc3ccccc3s2)sc2c(O)cc(=O)[nH]c12` stands 10 µM (active); under `CC(=O)c1ccc2c(c1)C1C=CCC1C(C(=O)O)N2` (stereo not given), 11.2 µM (active); under `CCc1sc(/C=C(/C#N)C(N)=S)cc1[N+](=O)[O-]`, “inactive”.
Turning to `Cc1ccc(C2=N/C(=C\c3c(C)nn(-c4ccccc4)c3N3CCCC3)C(=O)O2)cc1`, the Potency result was “inactive”.
As for `O=C(NC1CCCCC1)C(c1ccco1)N(C(=O)c1csnn1)c1cccc(F)c1` (stereo not given), the Potency result is “inactive”.
In the case of `CCc1cc(C(=O)N=Nc2c(O)[nH]c3ccc([N+](=O)[O-])cc23)c2ccccc2n1`, the Potency was 8.91 µM (active).
Regarding `Cc1ccc(NC(=O)CCC(=O)OC(C)C(=O)c2ccccc2)cc1` (stereo not given), the Potency result is “inactive”.
To `COC(=O)C1CCN(C(=O)COC(=O)CC(NC(N)=O)c2ccc(Cl)cc2)CC1` (stereo not given) belongs “inactive”.
Under `CCOc1cc(/C=C/c2nc3cc(C)c(C)cc3s2)ccc1OCC(=O)N1CCOCC1` stands “inactive”; under `COCc1cc(C)nc(SCC[N+](C)(C)CC(=O)Nc2cccc(C(F)(F)F)c2)c1C#N`, “inactive”.
For the compound `c1coc(CNC2CCCCCCC2)c1`, the Potency result was “inactive”.
For `CS(=O)(=O)c1nc(-c2ccc(Br)cc2)cc(-c2ccccc2)c1C#N`, the Potency entry was “inactive”.
On to `Cc1nc2ccccc2c2oc(C(=O)NCCN3CCN(C)CC3)cc12`, for which the Potency result is “inactive”.
To `COc1cc(OC)cc(-c2c(C#Cc3ccsc3)c3cc(-c4ccc(OC)c(OC)c4)ccc3n2C)c1` belongs “inactive”; to `O=C1Nc2ccc(S(=O)(=O)N3CCCCCC3)c3cccc1c23`, “inactive”; to `COC(=O)c1c(O)c2c([nH]c1=O)CCCC2`, “inactive”.
`Cc1cccc(Nc2nc(NCc3ccco3)c3ccccc3n2)c1`: the Potency result is “inactive”.
Consider `O=C(N/N=C/c1ccc(F)cc1)c1cc(-c2ccco2)nc2ccccc12`, for which the Potency is 2.24 µM (active).
Turning to `Cc1cc(Cl)ccc1NC(=S)NCCCN1CCCC1=O`, the Potency result was “inactive”.
As to `COC(=O)c1c(N2C(=O)CCC2=O)sc2c1CCCC2`, the Potency entry is “inactive”.
Take `COc1ccc(-n2c(=S)[nH]c3cc(C(=O)NCc4ccc(F)cc4)ccc3c2=O)c(OC)c1`: the Potency entry is “inactive”.
With `COc1cc(C(=O)OC2CCCCC2=O)cc(OC)c1C` (stereo not given), the Potency result is “inactive”.
Consider `O=C(NC12CC3CC(CC(C3)C1)C2)C1=COCCO1`, for which the Potency result is “inactive”.
On to `COc1ccc(-c2csc(Nc3ccc(S(=O)(=O)Nc4cc(OC)nc(OC)n4)cc3)n2)cc1`, for which the Potency entry was “inactive”.
In the case of `CCC(C)(C(=O)NC1CCCCC1)N(C(=O)C1CCC(=O)N1)c1ccccc1` (stereo not given), the Potency entry was “inactive”.
To `COc1ccccc1N1C(=O)CC(N2CCc3ccccc32)C1=O` (stereo not given) belongs “inactive”.
To `COc1ccc(CCN2CC(C#N)=C3c4cc(OC)c(OC)cc4CCN3C2)cc1OC` belongs “inactive”; to `Cc1cc(C)n2nc(S(=O)(=O)NCCc3ccccc3)nc2n1`, “inactive”; to `COC(=O)c1ccccc1NC(=O)CSc1nc(O)cc(=O)n1C1CCCC1`, “inactive”.
Under `CC1=NC(C(F)(F)F)(C(F)(F)F)C2=C(CC(C)(C)CC2=O)N1Cc1ccco1` stands “inactive”.

The values are drawn from PubChem BioAssay AID493169 (National Center for Advancing Translational Sciences (NCATS), 2011).
